Data on eleven compounds can be found in PubChem BioAssay.

Records with an inconclusive call do not appear. Calls of active or inactive are those of the source. Unless noted, no cut-off is given here; in the data, nearly all actives have AC50 up to about 26 µM. Bridge positions count the residues as written; N and C are the ends. Square brackets hold non-standard residues; d marks the D form. Peptide text beside a SMILES is read from it. * marks the point of attachment. X2 = CCC(C)C(N)C1=NC(C(=O)*)CS1; dOrn = NCCC[C@@H](N)C(=O)O

A short description of assay [1]: growth inhibition of DIPG glioma cells, dose response, cell-based, SU-DIPG-XIII, MIPE5.0, CellTiter-Glo, qHTS (AID 1347064; cut-off not given, nearly all actives have AC50 up to about 23 µM;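 for AC50: cells exposed to compound for 48 hours before the viability read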). The settings on record: SU-DIPG-XIII viability, CellTiter-Glo ATP luminescence.
A short description of assay [2]: viability loss in pontine glioma line – cell-based, SU-DIPG-XXV, MIPE5.0, CellTiter-Glo, qHTS, dose response (AID 1347065).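 Note: cells exposed to compound for 48 hours before ATP readout.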 Conditions: CellTiter-Glo ATP luminescence.
Assay [3] in a line: SU-DIPG-XXV glioma cell viability, MIPE5.0 library, qHTS (AID 1347068; cut-off not given, nearly all actives have IC50 up to about 30 µM;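 for IC50: cells exposed to compound for 48 hours before viability readout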). On the technique in general: Quantitative high-throughput screening tests each substance at several concentrations.
Assay [4] can be described thus: JHH-DIPG-1 glioma cell viability, MIPE5.0 library, CellTiter-Glo luminescence, qHTS (AID 1347067).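 Note: cells exposed to compound for 48 hours before readout.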 The settings on record: JHH-DIPG-1 glioma viability, CellTiter-Glo ATP luminescence. For orientation: In ATP-based viability assays light output follows the ATP content of the culture.
A short description of assay [5]: sensitizers of A549 cells to miR-34 induction, primary screen, imaging, A549 dox-inducible miR-34, nuclei and caspase counts (AID 1347080;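 active = compounds whose cell count with miR-34 switched on is under 0.7 times the count with it off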). Conditions: A549 miR-34 inducible, Hoechst nuclei count, 48 h.
A short description of assay [6]: survival rescue of mitochondrial mutant cells in low glucose, primary screen, MELAS cybrids, Rieske KO mouse fibroblasts, CellTiter-Glo (AID 1508586;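 active = mean z-score across replicates of 1.96 or higher in either the MELAS or the Rieske mutant cell line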;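 note: z relative to plate mean and SD of compound and empty wells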).
Assay [7] can be described thus: SU-DIPG-VI glioma cell viability, MIPE4.0 library, CellTiter-Glo luminescence, qHTS (AID 1347066; cut-off not given, nearly all actives have AC50 up to about 30 µM;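 note: cells exposed to compound for 48 hours before readout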). The settings on record: CellTiter-Glo ATP luminescence.
The nature of assay [8]: hESC survival regulators, cell-based (AID 493140; call rule not given here;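 note: cells exposed to compounds for four days before counting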). The settings on record: human embryonic stem cell survival screen; stronger effect = higher value.
The nature of assay [9]: liver-stage malaria parasite growth inhibition, primary screen, cell-based, HepG2, luciferase luminescence, HepG2 viability (AID 624349; in the data active = parasite load remaining mostly below about 12%, no sharp cut-off; inactive = mostly above about 10%;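 note: 100% = mean of DMSO negative control wells on the same plate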). Conditions: P. berghei liver stage in HepG2, luciferase luminescence, concentration not given here; parasite load remaining: stronger effect = lower value; viability: measured here: HepG2 viability without parasites.
Setting [10] is: stronger effect = lower value, cell number ratio, induced over uninduced.
Where [11] appears, read: measured here: relative caspase fold change +Dox/-Dox.
Setting [12] is: measured here: total cells with miR-34 induction, stronger effect = lower value.
Where [13] appears, read: measured here: total cells without miR-34 induction.
The mark [14] stands for this setting: MELAS cybrid survival, CellTiter-Glo 48 h, stronger effect = higher value.
Where [15] appears, read: Rieske KO mouse fibroblast survival, CellTiter-Glo 72 h.

As to `Cc1cc(O[C@@H](CCC(F)(F)F)c2ccc(C(=O)NCCC(=O)O)cc2)cc(C)c1-c1ccc(C(C)(C)C)cc1`, the AC50 was 11.8 µM (active) in [1] and 9.34 µM (active) in assay [2]. The 50% inhibitory concentration (IC50) in assay [3] is 8.33 µM (active).

Take `C[C@H](Nc1ncnc2nc[nH]c12)c1cc2ccc(F)cc2nc1-c1ccccn1`: the outcome in assay [1], in assay [4] and in assay [3] was inactive.

For `COc1cc(N2CCN(C)CC2)ccc1Nc1nccc(-c2cn(C)c3cnccc23)n1`, the AC50 in [1] was 10.5 µM (active); in assay [2], 13.2 µM (active); in assay [4] it was 18.6 µM (active). Further, in assay [3], the result was inactive. Besides, the fold change in assay [5] (setting [10]) was 0.785 (inactive); in [5] (setting [11]), 1.02. For the same compound, the cell count was 4990 in [5] (setting [12]) and 6360 in assay [5] (setting [13]). Further, the z-score in assay [6] (setting [14]) is 1.95 (inactive); in assay [6] (setting [15]) it was -5.23.

For `Cc1c(Cl)cccc1S(=O)(=O)Nc1nc(CCN2CCOCC2=O)cs1`, the result in [1], in assay [2] and in assay [3] was inactive.

Turning to `Cc1ccc(NS(=O)(=O)c2ccc3c(c2)C2C=CCC2C(c2ccc(C(=O)O)cc2)N3)cc1C` (stereo not given), the compound was called inactive in assay [1], in [4] and in assay [3].

As for `CN(C)S(=O)(=O)c1ccc2c(c1)C(=Cc1cc3c([nH]1)CCCC3)C(=O)N2`, the call in assay [1] and in assay [7] was inactive.

Consider `Cc1cc(C)cc(Oc2ccc(CNC(=O)[C@H](C)N)cc2C)c1`, for which the AC50 in [1] is 26.3 µM (active); in [2], 18.6 µM (active). The result in assay [3] was inactive.

For `Nc1nc2c(c(=O)[nH]1)N1CN(c3ccc(C(=O)N[C@@H](CCC(=O)O)C(=O)O)cc3)CC1CN2` (stereo not given in full), the compound was classed as inactive in assay [1] and in [4].

Turning to `CCC(C)C(N)C1=NC(C(=O)N[C@@H](CC(C)C)C(=O)N[C@H](CCC(=O)O)C(=O)N[C@H](C(=O)N[C@H]2CCCCNC(=O)[C@H](CC(N)=O)NC(=O)[C@@H](CC(=O)O)NC(=O)[C@H](Cc3cnc[nH]3)NC(=O)[C@@H](Cc3ccccc3)NC(=O)[C@H]([C@@H](C)CC)NC(=O)[C@@H](CCCN)NC2=O)[C@@H](C)CC)CS1` (stereo not given in full) (X2-L[dE]IK[dOrn]I[dF]H[dD]N; lactam 4-C), the survival in assay [8] is 9.33 (inactive). Also, the parasite load remaining in assay [9] is 69.3% (inactive). In addition, the viability in assay [9] amounted to 103%. The outcome in assay [1], in assay [2], in assay [4] and in [3] was inactive. For the same compound, the fold change in assay [5] (setting [10]) was 0.898 (inactive); in assay [5] (setting [11]) it was 1.36. Moreover, the cell count in assay [5] (setting [12]) came out at 9810; in assay [5] (setting [13]) it was 10900. Moreover, the z-score was 0.499 (inactive) in assay [6] (setting [14]) and -0.0886 in assay [6] (setting [15]).

Turning to `c1cn2cc(-c3ccc4cn[nH]c4c3)nc(Nc3ccc(N4CCOCC4)cc3)c2n1`, the AC50 in assay [1] was 11.8 µM (active); in [2] it was 6.61 µM (active); in assay [4] it was 14.8 µM (active). Further, in assay [3], the outcome was inactive. Besides, the fold change in assay [5] (setting [10]) is 0.776 (inactive); in assay [5] (setting [11]), 0.455. Further, the cell count in assay [5] (setting [12]) worked out at 4570; in assay [5] (setting [13]), 5880. Moreover, the figures for the z-score in [6] (setting [14]) and in assay [6] (setting [15]) were 1.34 (inactive) and 0.233, respectively.

For the compound `Nc1ccn([C@@H]2C(F)=C(CO)[C@@H](O)[C@H]2O)c(=O)n1`, the compound was called inactive in assay [1], in [4] and in [3].

What is called AC50 is the midpoint of the concentration-response curve, whichever way the signal moves. For orientation: IC50 means the midpoint of a concentration-inhibition curve. As a reminder, the viability is a read-out of living cells in per cent, often relative to untreated cells.
